From PubChem
HCMV inh: qHTS Assay for inhibitors of the human cytomegalovirus (HCMV). HFF cells, HCMV-luciferase reporter, 72 h; active compounds read low. activity change, negative = inhibition, % at 57.5 µM. actives 4.5% (n = 410,000). AID 1259415, 2018; in the data active = activity change below about -60%; inconclusive = no clear call, values can overlap the other calls; inactive = above about -39%
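Human foreskin fibroblasts infected with luciferase-reporter HCMV at MOI 1 PFU/cell, compounds at two doses. Luciferase measured 72 h post infection; normalized to buffer-only basal and Salinomycin (10uM) controls.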
FMDV inh: High Throughput Screening for Foot and Mouth Disease Virus Antivirals; FMDV antiviral cell-based qHTS; Potency, µM (series often up to 57.9 µM), for inactives: at the top dose activity change, negative = inhibition, most hits filed as inhibitors; actives 1.2% (n = 410,000); AID 1159524, 2015; calls by dose curve; tested in HEK293T cells; also: read-out not given here; potency is read from the fitted curve at half-maximal effect; nearly all actives have a fitted effect of over 45% in size
MARV entry inh: qHTS for inhibitors of binding or entry into cells for Marburg Virus. Marburg virus pseudotyped entry inhibition, cell reporter. Potency, µM (top dose mostly 37.8 µM), without a hit: at the top dose activity change, negative = inhibition, actives largely listed as inhibitors. actives 1.8% (n = 300,000). AID 540276, 2011; calls by dose curve; tested in HEK293 cells; also: potency is read from the fitted curve at half-maximal effect
HCV inhibitor: qHTS Assay for Inhibitors of Hepatitis C Virus (HCV) | Huh7.5.1 HCVcc-Cre infection, luciferase reporter, 44 h | Potency, µM (highest dose often 41.8 µM), for inactives: top-dose activity change, negative = inhibition, usual class: inhibitors | actives 3.4% (n = 340,000); active = well fitted inhibition curve with a large enough effect; inconclusive = small, poorly fitted or top-dose-only effect, or another doubt; inactive = no such curve, though single readings can be large or run the other way; also: potency is read from the fitted curve at half-maximal effect
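Compounds are dispensed onto cells plated 4 h earlier at 1,000 per well, with HCVcc-Cre virus (about 0.5 moi) added next. Following 44 h of culture, luminescent signal is measured for 15 sec after 15 min with substrate at room temperature.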
LASV entry inh: qHTS for Inhibitors of binding or entry into cells for Lassa Virus | Lassa virus pseudotype entry inhibition, cell reporter | Potency, µM (top dose mostly 37.9 µM), without a hit: top-dose activity change, negative = inhibition, hits mostly inhibitors | actives 1.2% (n = 300,000) | AID 540256, 2011; calls by dose curve; tested in HEK293 cells; also: potency is read from the fitted curve at half-maximal effect; nearly all actives have a fitted effect of over 50% in size
Starred values were filed as active, the others as inactive; ? = inconclusive; nt = no result given; [ ] = another dose, or the depositor's remark. The list is not random: actives were taken first. Their share in the collection is about 7.9%. % is scaled to controls: 0 for no effect and ±100 for the full control effect.

SMILES | HCMV inh | FMDV inh | MARV entry inh | HCV inhibitor | LASV entry inh
COc1cc2c(cc1NC(=O)COC(=O)CNC(=O)c1ccccc1)oc1ccccc12 | ? | 56% | -10%[46.1 µM] | 10µM* | 24%
O=C(CCN1CCOCC1)NNC(=S)NC(=O)c1ccccc1 | -35 | -4% | 6%[46.1 µM] | 4% | 0%
CCc1ccc(C(C)NC(=O)/C=C/c2ccc(Br)cc2)cc1 (stereo not given) | -18 | -13% | -7% | -4% | -25%[14.3 µM]
Cc1nn(-c2ccccn2)c2nc(-c3cccs3)cc(C(=O)NCc3ccco3)c12 | -37 | 0% | -23% | 35µM* | 0%
CCOc1ccc(-c2nnc(Nc3ccc(OC)c(C(=O)N4CCCCC4)c3)c3ccccc23)cc1 | -23 | -11% | 3% | 14µM* | nt
Cn1c(CCN2CCN(c3ccccn3)CC2)nc2cc(NC(=O)COc3ccccc3)ccc21 | ? | ? | nt | 4µM* | nt
CCc1cc(-c2nnn(CCC3COCCO3)c2CC)ccc1-c1cn(CCc2c[nH]c3ccccc23)nn1 (stereo not given) | -80* | 0% | nt | nt | nt
CCC1CCCCN1C(=O)CSc1nc(N)cc(N)n1 (stereo not given) | -65* | -4% | nt | 2% | nt
O=C(NCCN1CCN(c2ccccc2)CC1)c1cccn2c(=O)c3ccccc3nc12 | -34 | ? | 0% | ? | 3%
CC(C(=O)c1ccc(-c2ccccc2)cc1)[n+]1cccc(NC(=O)c2ccccc2)c1 (stereo not given) | -99* | 0% | 0%[46.1 µM] | -26% | -6%[46.1 µM]
CCC(=O)N1CCN(c2ccc(NC(=O)c3ccc4c(c3)OCCO4)cc2)CC1 | 37 | -17% | 12%[46.1 µM] | -18% | ?
COc1cc(OC)cc(C(=O)Nc2ccc3nc4c(c(Nc5ccc(OC)c(OC)c5)c3c2)CCCC4)c1 | -105* | ? | 2.5µM* | nt | ?
Cc1c(C(=O)NNC(=O)c2csc(N3CCOCC3)n2)oc2ccc(Br)cc12 | 13 | 8% | nt | nt | nt
O=C(CCNS(=O)(=O)c1ccc(Cl)cc1)N1CCN(c2ccccn2)CC1 | -18 | 16% | 3%[46.1 µM] | -6% | 17%[46.1 µM]
CCC(=NCCc1c[nH]c2ccccc12)c1c(O)n(-c2ccc(C)cc2)c(=O)[nH]c1=O | -4 | -9% | ? | -1% | 1.8µM*
N=C1C=CC(=C(c2ccc(N)cc2)c2ccc(N)cc2)C=C1 | -100* | -47% | 4µM* | 6.3µM* | 5µM*
COc1ccc(NCC(=O)N/N=C/c2c(C)nn(Cc3ccccc3)c2Cl)cc1 | -24 | -21% | ? | -22% | 7.9µM*
CCc1ccc(NC(=O)Cn2c(=O)n(Cc3nc(-c4ccccc4)no3)c(=O)c3cc4c(cc32)OCO4)cc1 | -19 | -1% | nt | nt | 7%[46.1 µM]
CCCN1CCN(CCCNC(=S)Nc2ccc3nc(N4CCN(CC)CC4)cc(C)c3c2)CC1 | ? | 3% | nt | ? | nt
CC(=O)Nc1ccc(/C=C/c2ccc3cccc([N+](=O)[O-])c3n2)cc1 | -90* | -14% | nt | 11µM* | nt
COc1ccc(NC(=O)Nc2cccc3c2O[C@H](CN(C)S(=O)(=O)c2c(C)noc2C)[C@@H](C)CN([C@H](C)CO)C3=O)cc1 | 0 | -2% | nt | -22% | nt
CCN(CC)CCNC(=O)c1c(C)n(-c2ccccc2)c2cc(Br)c(OC)cc12 | -11 | -20% | ? | ? | 7.3µM*
O=C(Nc1cc(Cl)ccc1Cl)c1cc2nc(-c3ccc4c(c3)OCO4)cc(C(F)(F)F)n2n1 | 13 | -19% | 3%[46.1 µM] | nt | 8%[46.1 µM]
COc1ccc(CCn2c(C)cc(C(=O)CN3C(=O)C(=O)N(C4CCCC4)C3=O)c2C)cc1OC | -28 | -8% | ? | 10µM* | -16%
C=CC(COCc1ccccc1)N(C(=O)OC(C)(C)C)S(=O)(=O)c1ccccc1Br (stereo not given) | -21 | ? | nt | -25% | nt
SMILES | HCMV inh | FMDV inh | MARV entry inh | HCV inhibitor | LASV entry inh
COc1cc2c(cc1O)C[C@H]1NCCc3cc4c(c-2c31)OCO4 | -84* | 0% | ? | 11%[8.37 µM] | ?
COc1ccc(NC(=S)NCc2ccccc2)c(OC)c1 | 19 | 22% | 19%[46.1 µM] | -1% | 24%[46.1 µM]
COc1ccccc1N(C)S(=O)(=O)c1ccc(C(=O)Nc2ncc(C)s2)cc1 | ? | ? | -28% | 14µM* | ?
Cc1sc2nc(SCCN(C)C)n(-c3ccccc3)c(=O)c2c1-c1ccc(F)cc1 | ? | -4% | ? | 7.1µM* | ?
COc1ccc(OCCSc2nc3ccccc3n2CC(=O)O)cc1 | -15 | -18% | ? | -8% | 20%
COc1ccc(C2=NS(=O)(=O)N(C)C(C(=O)N3CCN(C)CC3)=C2)cc1 | 14 | -22% | nt | 18% | nt
Fc1ccc(CNC(=S)Nc2ccc(Cl)cc2)cc1 | ? | -1% | -3% | -6% | -6%
CCOC(=O)CCNC(=O)C1=CN2CCN(Cc3c(C)noc3C)C(=O)N=C2O1 | -4 | nt | nt | nt | nt
Nc1ncnc2c1ncn2[C@@H]1O[C@H](CO)C[C@H]1O | -3 | -7% | nt | 10µM* | nt
CCOc1ccc(C(=O)c2cn(CC(=O)Nc3ccc(F)cc3)c3cc4c(cc3c2=O)OCCO4)cc1 | -1 | -6% | -5%[46.1 µM] | nt | -1%[46.1 µM]
O=C(Nc1ncc(Cc2ccc(SC(F)F)cc2)s1)c1ccc(OC(F)F)cc1 | -86* | ? | 5.6µM* | ? | ?
CC1CCN(S(=O)(=O)c2ccc(NC(=O)Cn3nnc(-c4ccccc4)n3)cc2)CC1 | -27 | -28% | ? | -5% | 0%
Fc1ccccc1N1CCN(c2nc(-c3cccs3)nc3ccccc23)CC1 | -28 | ? | 16%[46.1 µM] | ? | 5%
CCCNC(=O)CN1C(=O)NC(CCSC)C1=O (stereo not given) | 0 | -7% | 4%[46.1 µM] | 5% | ?
Cc1cccc(CCNC(=O)c2cc3c(s2)-c2c(C)cccc2OC3)c1 | -20 | ? | -2%[46.1 µM] | nt | nt
Cc1nn(C(C)(C)C)c(OC(=O)c2ccc3c(c2)OCO3)c1S(=O)(=O)c1ccccc1 | -23 | ? | ? | -1% | 8.9µM*
Cc1nc(N2CCN(Cc3ccccc3)CC2)nc2c1C(=O)CCC2 | -97* | 25µM* | ? | ? | -16%
Cc1cc(S(=O)(=O)N2CCCC2)ccc1OCC(=O)N1CCCCC1 | 1 | -21% | -2%[46.1 µM] | 9% | 7%
COc1ccc(NC(=O)C2CCN(S(=O)(=O)c3cn(C)cn3)CC2)cc1Cl | -5 | -11% | nt | nt | 18%[46.1 µM]
COc1ccc(-n2c(=O)c(-c3ccc(F)c(F)c3)nc3cncnc32)cc1 | nt | -12% | nt | nt | nt
COc1ccc(N2CCN(Cc3csc(C)c3-c3ccc(C)cc3)CC2)cc1 | -68* | ? | ? | ? | ?
COc1cc2c3nnc(-c4ccccc4)c-3cn(Cc3ccccc3F)c2cc1OC | -97* | -15% | ? | ? | ?
COc1cc(C(CCN2CCOCC2)c2c(OC)cc(OC)c3c(C)cc(=O)oc23)cc(OC)c1OC (stereo not given) | 53 | 96% | nt | -1% | nt
Cc1ccc(Cl)cc1Nc1sc(C(=O)c2ccc(F)cc2)c(N)c1S(C)(=O)=O | -6 | ? | -33%[46.1 µM] | nt | ?
S=C(Nc1ccc(Cl)cc1)Nc1cccc2cnccc12 | -98* | -6% | ? | ? | ?
